Laboratory results published in PubChem BioAssay (EPA / NIEHS).
The source made the active and inactive calls. The calls were made as follows: active = hit-call score of the fitted dose curve at least 0.9, where 1 is the maximum; inactive = score below 0.9.

How the values were obtained:
[1] = ATG_CRE_CIS: Attagene CIS-FACTORIAL HepG2 Assay for human cAMP Responsive Element (CRE) binding protein 3 (AID 2282926); conditions: HepG2 CRE cis-reporter, Attagene multiplexed mRNA; actives raise or lower the signal
Procedure, shortened: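 HepG2 cells transiently transfected with cis-element-driven multiple reporter transcription units; CRE reporter mRNA measured 24 h after dosing by RT-PCR, 6-FAM labelling, HpaI digestion and capillary electrophoresis. Bidirectional fit versus DMSO baseline.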

[2] = target: CCAAT/enhancer-binding protein beta (Homo sapiens) (UniProt P17676); assay: ATG_C_EBP_CIS: Attagene CIS-FACTORIAL HepG2 Assay for human CCAAT/Enhancer Binding Protein (C/EBP) beta (AID 2282927); conditions: HepG2 Attagene cis-factorial transcription factor reporter; actives raise or lower the signal
CCAAT/enhancer-binding protein beta (Homo sapiens), sequence (P17676 whole entry, looked up): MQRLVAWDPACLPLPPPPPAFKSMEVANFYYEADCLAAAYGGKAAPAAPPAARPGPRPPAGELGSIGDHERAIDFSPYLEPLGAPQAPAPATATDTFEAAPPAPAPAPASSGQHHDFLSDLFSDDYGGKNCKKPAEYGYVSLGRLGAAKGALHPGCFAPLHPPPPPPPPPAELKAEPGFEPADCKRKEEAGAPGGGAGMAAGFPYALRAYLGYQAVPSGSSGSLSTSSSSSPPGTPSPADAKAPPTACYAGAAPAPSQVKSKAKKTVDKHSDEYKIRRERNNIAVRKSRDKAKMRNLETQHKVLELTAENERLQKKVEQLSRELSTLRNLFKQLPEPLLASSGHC
Procedure, shortened: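 Following a 24 h incubation with test chemical, transfected HepG2 cells yielded RNA whose reporter transcripts were quantified by RT-PCR and fluorescent capillary electrophoresis, with DMSO serving as baseline for bidirectional fitting.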

[3] = ATG_CMV_CIS: Attagene CIS-FACTORIAL HepG2 Assay for human CMV (Internal Marker) (AID 2282928); conditions: HepG2 CMV promoter reporter, transcription factor profiling; actives raise or lower the signal;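 also: endpoint acts as a background internal control marker rather than a target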
Procedure, shortened: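 CMV internal-marker background readout in transiently transfected HepG2 cells bearing cis-regulated reporter units. Reporter mRNA is measured 24 h after dosing by RT-PCR and capillary electrophoresis, with bidirectional fitting against DMSO.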

[4] = ATG_DR4_LXR_CIS: Attagene CIS-FACTORIAL HepG2 Assay for human Liver X Receptor (LXR), DR4 submotif (AID 2282929); conditions: HepG2 Attagene DR4 cis-reporter, mRNA transcription; actives raise or lower the signal
Procedure, shortened: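 Total RNA from 24 h-treated, MRTU-transfected HepG2 cells underwent reverse transcription, PCR, fluorescent primer extension and restriction digestion before capillary electrophoresis. Both increases and decreases in reporter signal were fitted against DMSO.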

[5] = target: Aryl hydrocarbon receptor (Homo sapiens) (UniProt P35869); assay: ATG_Ahr_CIS: Attagene CIS-FACTORIAL HepG2 Assay for human Aryl Hydrocarbon Receptor (Ahr) (AID 2282930); conditions: HepG2 AhR cis-factorial reporter transcription; actives raise or lower the signal
Aryl hydrocarbon receptor (Homo sapiens), sequence (P35869 whole entry, looked up): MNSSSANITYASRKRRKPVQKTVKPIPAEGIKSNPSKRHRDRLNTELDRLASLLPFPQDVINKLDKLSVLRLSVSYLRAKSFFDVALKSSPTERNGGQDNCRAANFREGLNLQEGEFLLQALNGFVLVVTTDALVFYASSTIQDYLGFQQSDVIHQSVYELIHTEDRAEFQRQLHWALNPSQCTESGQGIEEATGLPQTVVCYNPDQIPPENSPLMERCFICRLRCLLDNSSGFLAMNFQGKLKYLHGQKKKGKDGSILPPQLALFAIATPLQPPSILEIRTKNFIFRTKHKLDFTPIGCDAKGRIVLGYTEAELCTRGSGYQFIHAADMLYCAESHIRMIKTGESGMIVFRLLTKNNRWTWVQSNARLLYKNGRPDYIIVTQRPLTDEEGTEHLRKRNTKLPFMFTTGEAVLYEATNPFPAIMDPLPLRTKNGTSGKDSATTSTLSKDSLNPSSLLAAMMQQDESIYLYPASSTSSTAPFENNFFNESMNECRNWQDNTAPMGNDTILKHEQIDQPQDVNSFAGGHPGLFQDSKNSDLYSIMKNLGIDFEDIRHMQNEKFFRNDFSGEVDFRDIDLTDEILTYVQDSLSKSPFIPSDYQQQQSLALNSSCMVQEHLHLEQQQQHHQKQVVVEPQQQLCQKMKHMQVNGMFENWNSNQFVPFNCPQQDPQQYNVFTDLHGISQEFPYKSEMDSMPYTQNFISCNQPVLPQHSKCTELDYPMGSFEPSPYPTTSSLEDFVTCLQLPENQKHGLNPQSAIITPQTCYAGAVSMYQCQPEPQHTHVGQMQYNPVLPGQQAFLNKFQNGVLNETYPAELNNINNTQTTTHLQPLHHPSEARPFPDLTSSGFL
Procedure, shortened: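 Values derive from bidirectional fitting against DMSO negative control. Underlying signal: cis-element reporter mRNA in transiently transfected HepG2, harvested 24 h post-dose and measured by RT-PCR plus capillary electrophoresis.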

[6] = ATG_AP_1_CIS: Attagene CIS-FACTORIAL HepG2 Assay for human Activator Protein 1 (AP-1) (AID 2282931); conditions: HepG2 Attagene cis-factorial AP-1 reporter mRNA; actives raise or lower the signal
Procedure, shortened: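 HepG2, transient cis-reporter transfection; 24 h; readout RT-PCR/CE fluorescence; DMSO baseline, gain and loss fitted.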

[7] = ATG_BRE_CIS: Attagene CIS-FACTORIAL HepG2 Assay for human Bone Morphogenetic Protein (BMP) Response Element (BRE) (AID 2282933); conditions: HepG2 BMP response element reporter, Attagene transcription factor profiling; actives raise or lower the signal
Procedure, shortened: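 After a 24 h chemical treatment, transiently transfected HepG2 cells were lysed for RNA; reporter transcripts were quantified by fluorescent RT-PCR and capillary electrophoresis, normalised to DMSO.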

[8] = target: Retinoic acid receptor alpha (Homo sapiens) (UniProt P10276); assay: ATG_DR5_RAR_CIS: Attagene CIS-FACTORIAL HepG2 Assay for human Retinoic Acid Receptor Alpha (RARE), DR5 submotif (AID 2282934); conditions: HepG2 Attagene cis-factorial RARE DR5 reporter, mRNA; actives raise or lower the signal
Retinoic acid receptor alpha (Homo sapiens), sequence (P10276 whole entry, looked up): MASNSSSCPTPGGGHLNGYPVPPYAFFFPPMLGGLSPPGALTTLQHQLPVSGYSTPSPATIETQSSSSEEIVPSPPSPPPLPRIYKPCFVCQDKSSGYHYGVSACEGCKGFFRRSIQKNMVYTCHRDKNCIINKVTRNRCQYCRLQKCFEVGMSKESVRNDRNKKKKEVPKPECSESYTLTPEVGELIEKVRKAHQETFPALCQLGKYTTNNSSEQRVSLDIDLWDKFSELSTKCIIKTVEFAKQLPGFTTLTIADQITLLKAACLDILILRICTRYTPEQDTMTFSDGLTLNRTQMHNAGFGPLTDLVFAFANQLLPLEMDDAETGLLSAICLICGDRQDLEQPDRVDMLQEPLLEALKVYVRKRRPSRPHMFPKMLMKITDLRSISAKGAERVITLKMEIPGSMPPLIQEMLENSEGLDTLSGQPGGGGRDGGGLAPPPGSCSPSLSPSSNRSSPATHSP
Procedure, shortened: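 Endpoint fitted in both directions relative to DMSO as negative control. It reflects DR5 cis-element reporter mRNA induction in transiently transfected HepG2 cells, measured 24 h after dosing through RT-PCR and fluorescent capillary electrophoresis.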

[9] = target: Transcription factor E2F1 (Homo sapiens) (UniProt Q01094); assay: ATG_E2F_CIS: Attagene CIS-FACTORIAL HepG2 Assay for human E2F Transcription Factor 1 (AID 2282935); conditions: HepG2 Attagene cis-reporter, E2F reporter RNA transcripts; actives raise or lower the signal
Transcription factor E2F1 (Homo sapiens), sequence (Q01094 whole entry, looked up): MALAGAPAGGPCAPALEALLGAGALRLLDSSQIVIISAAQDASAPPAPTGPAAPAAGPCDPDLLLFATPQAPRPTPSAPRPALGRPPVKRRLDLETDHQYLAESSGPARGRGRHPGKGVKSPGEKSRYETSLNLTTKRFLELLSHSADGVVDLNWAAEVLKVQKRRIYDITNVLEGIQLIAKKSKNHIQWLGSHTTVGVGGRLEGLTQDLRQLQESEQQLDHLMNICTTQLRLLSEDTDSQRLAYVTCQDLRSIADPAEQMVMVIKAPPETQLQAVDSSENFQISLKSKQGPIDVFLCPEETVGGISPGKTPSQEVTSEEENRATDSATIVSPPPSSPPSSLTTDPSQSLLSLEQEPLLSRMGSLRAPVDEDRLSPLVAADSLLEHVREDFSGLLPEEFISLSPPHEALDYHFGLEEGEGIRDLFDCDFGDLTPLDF
Procedure, shortened: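 HepG2 cells transiently transfected with multiplexed cis-element reporter units, dosed for 24 h. Reporter mRNA measured by RT-PCR, 6-FAM primer-extension labeling, HpaI digestion and capillary electrophoresis; bidirectional fit versus DMSO baseline.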

[10] = ATG_E_Box_CIS: Attagene CIS-FACTORIAL HepG2 Assay for human Enhancer Box (E-box) (AID 2282936); conditions: HepG2 E-box cis-reporter transcription, actives raise or lower the signal
Procedure, shortened: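 HepG2 cells transiently transfected with multiplexed cis-element reporter units sensing endogenous transcription factor activity; 24 h compound exposure. Reporter mRNA measured by RT-PCR, 6-FAM primer extension, HpaI digestion and capillary electrophoresis; bidirectional fit versus DMSO.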

[11] = ATG_M_61_CIS: Attagene CIS-FACTORIAL HepG2 Assay for M61 Transcription Factor (Internal Marker) (AID 2282937); conditions: HepG2 Attagene CIS-FACTORIAL M61 internal marker reporter; actives raise or lower the signal
Procedure, shortened: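 Transfect HepG2 with MRTUs; dose 24 h; isolate RNA; reverse-transcribe with DNase I treatment; PCR-amplify, FAM-label and cut with HpaI for 2 h at 37 C; resolve by CE. Bidirectional fitting against DMSO.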

[12] = ATG_EGR_CIS: Attagene CIS-FACTORIAL HepG2 Assay for human Early Growth Response 1 (EGR1) (AID 2282938); conditions: HepG2 Attagene CIS-FACTORIAL EGR reporter mRNA; actives raise or lower the signal
Procedure, shortened: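 After a 24 h treatment of transiently transfected HepG2 cells, total RNA was reverse-transcribed and reporter sequences PCR-amplified, labelled and run on capillary electrophoresis. Reporters sit under cis-regulatory promoters sensing endogenous factors.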

[13] = ATG_M_19_CIS: Attagene CIS-FACTORIAL HepG2 Assay for M19 Transcription Factor (Internal Marker) (AID 2282939); conditions: HepG2 Attagene CIS-FACTORIAL M19 internal marker reporter; actives raise or lower the signal
Procedure, shortened: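 In this multiplexed cell assay, transiently transfected HepG2 reporter units report endogenous transcription-factor activity; after 24 hours of treatment, labelled reporter cDNA fragments are quantified by capillary electrophoresis and fitted bidirectionally against DMSO.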

[14] = ATG_ERE_CIS: Attagene CIS-FACTORIAL HepG2 Assay for Estrogen Response Element (ERE) (AID 2282940); conditions: HepG2 ERE cis-reporter, Attagene RNA transcript; actives raise or lower the signal
Procedure, shortened: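 Measuring endogenous transcription factor output, the assay doses transfected HepG2 cells for 24 hours and quantifies reporter transcripts by fluorescent RT-PCR and capillary electrophoresis, with DMSO as baseline.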

[15] = target: Hepatocyte nuclear factor 3-beta (Homo sapiens) (UniProt Q9Y261); assay: ATG_FoxA2_CIS: Attagene CIS-FACTORIAL HepG2 Assay for human Forkhead box A2 (FOXA2) (AID 2282942); conditions: HepG2 cis-reporter transcription factor activity, 24 h; actives raise or lower the signal
Hepatocyte nuclear factor 3-beta (Homo sapiens), sequence (Q9Y261 whole entry, looked up): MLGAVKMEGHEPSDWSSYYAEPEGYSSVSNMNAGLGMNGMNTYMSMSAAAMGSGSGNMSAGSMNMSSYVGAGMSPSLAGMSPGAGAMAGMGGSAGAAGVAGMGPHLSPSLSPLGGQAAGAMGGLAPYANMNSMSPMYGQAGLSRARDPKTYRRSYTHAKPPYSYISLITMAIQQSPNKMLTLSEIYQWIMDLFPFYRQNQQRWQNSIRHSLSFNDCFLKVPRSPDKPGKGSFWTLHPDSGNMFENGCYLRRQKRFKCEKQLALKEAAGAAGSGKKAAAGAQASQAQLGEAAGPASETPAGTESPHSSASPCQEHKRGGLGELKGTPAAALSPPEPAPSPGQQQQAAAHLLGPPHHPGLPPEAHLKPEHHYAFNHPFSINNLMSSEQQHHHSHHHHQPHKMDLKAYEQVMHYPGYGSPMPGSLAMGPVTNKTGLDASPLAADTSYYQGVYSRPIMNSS
Procedure, shortened: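 24 h dosing of HepG2 bearing cis-reporter constructs; mRNA readout by RT-PCR/CE fluorescence; bidirectional fit, DMSO baseline.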

[16] = ATG_FoxO_CIS: Attagene CIS-FACTORIAL HepG2 Assay for human Forkhead box O (FoxO) (AID 2282943); conditions: HepG2 Attagene cis-reporter, FoxO element, mRNA; actives raise or lower the signal
Procedure, shortened: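 Values reflect reporter mRNA induction or loss in HepG2 cells 24 h post-dosing, fitted bidirectionally with DMSO as negative control and baseline. Detection used RT-PCR and fluorescence capillary electrophoresis.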

[17] = ATG_GATA_CIS: Attagene CIS-FACTORIAL HepG2 Assay for human GATA Binding Protein (AID 2282944); conditions: HepG2 GATA cis-element reporter, Attagene multiplex mRNA; actives raise or lower the signal
Procedure, shortened: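 Measures endogenous transcription factor-driven reporter mRNA in HepG2 cells transiently carrying cis-regulated constructs. 24 h dosing; RNA via oligo(dT) reverse transcription, PCR, HpaI digestion, capillary electrophoresis; fitted relative to DMSO.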

[18] = ATG_AP_2_CIS: Attagene CIS-FACTORIAL HepG2 Assay for human Activator Protein 2 (AP-2) (AID 2282932); conditions: HepG2 AP-2 cis-reporter, Attagene transcription factor profiling; actives raise or lower the signal
Procedure, shortened: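 HepG2 cells were transiently transfected with multiple cis-promoter reporter transcription units and dosed for 24 h. Reporter mRNA was measured by RT-PCR with capillary electrophoresis fluorescence; bidirectional fits relative to DMSO baseline.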

[19] = ATG_Ets_CIS: Attagene CIS-FACTORIAL HepG2 Assay for human Erythroblast Transformation Specific (ETS) (AID 2282941); conditions: HepG2 ETS cis-reporter transcription, actives raise or lower the signal
Procedure, shortened: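 HepG2 cells transfected with multiple cis-regulated reporter units measuring endogenous ETS-driven transcription, 24 h after dosing. Reporter mRNA quantified by RT-PCR with capillary electrophoresis; bidirectional fit relative to DMSO.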

Measured: AC50

CCC(C)(C)C1CCC(=O)CC1
active: [14] 16.7 µM
not listed: [18] | [19]
inactive: all other assays above

CC(C)(C)c1cc(CCC(=O)OCCSCCOC(=O)CCc2cc(C(C)(C)C)c(O)c(C(C)(C)C)c2)cc(C(C)(C)C)c1O
not listed: [7] | [8] | [10] | [14] | [17]
inactive: all other assays above

CC(C)C(=O)OCC=Cc1ccccc1
not listed: [8] | [18]
inactive: all other assays above

CC(C)Cc1ccc(C(C)C(=O)O)cc1 (centres undefined)
active: [14] 10.6 µM
not listed: [18] | [19]
inactive: all other assays above

O=C(O)c1cccc(Cl)n1
not listed: [14] | [18]
inactive: all other assays above

CC(=O)OC(C)(C)C
not listed: [8] | [11] | [18]
inactive: all other assays above

c1coc(CNc2ncnc3nc[nH]c23)c1
not listed: [8] | [18]
inactive: all other assays above

CCC(CC)CO
not listed: [7] | [8] | [10] | [11] | [17]
inactive: all other assays above

c1ccc(OCCOc2ccccc2)cc1
active: [5] 0.142 µM
not listed: [7] | [8] | [11]
inactive: all other assays above

CNC(=C[N+](=O)[O-])NCCSCc1ccc(CN(C)C)o1
not listed: [18]
inactive: all other assays above

Nc1ccc(O)c(N)c1
active: [5] 14.5 µM | [7] 42.2 µM
not listed: [11] | [17] | [18]
inactive: all other assays above

C=C(C)C(=O)OCCC[Si](OC)(OC)OC
not listed: [7] | [10]
inactive: all other assays above

CC1=C(C=O)C(C)(C)CCC1
not listed: [7] | [8] | [17]
inactive: all other assays above

C=C(C)C(=O)OCCOCCOC(=O)C(=C)C
not listed: [7] | [8] | [11] | [19]
inactive: all other assays above

CC(=O)CCC(=O)O
not listed: [7] | [8] | [10] | [17]
inactive: all other assays above

CC1=CCC(C(C)(C)O)CC1 (centres undefined)
not listed: [7] | [8] | [11] | [14]
inactive: all other assays above

c1ccc2scnc2c1
active: [5] 50.8 µM
not listed: [10] | [18]
inactive: all other assays above
